From PubChem
TCR act: activates T cell receptor signaling; 330,000 tested, under 10 active; primary human leukocytes, anti-CD3, IL-2 HTRF, 48 h; Potency, µM (doses to about 9.22 µM), usual class: activators
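Activity was scored as IL-2 release from primary human leukocytes given only a TCR signal (a-CD3 beads) plus compound for 48 hr. Detection used a two-antibody HTRF format read at 665nm.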
uPA generation: cell surface uPA generation inhibition. cell surface uPA generation assay, qHTS. Potency, µM (doses to about 38.3 µM), hits mostly inhibitors. actives 0.31% (n = 330,000). AID 540303; active means well fitted inhibition curve with a large enough effect; inconclusive means small, poorly fitted or top-dose-only effect; inactive means no such curve, though single readings can be large or run the other way; tested in mouse RAW 264.7 cells; further: nearly all actives have a fitted effect of over 55% in size
ClpP mod: qHTS Assay for Activators of ClpP; purified B. subtilis ClpP, FRET peptide cleavage, 20 min; Potency, µM (top dose mostly 57.5 µM); actives 1.9% (n = 340,000); AID 651965, 2013; ATP-dependent Clp protease proteolytic subunit (Bacillus subtilis (strain 168)), P80244; active means well fitted falling curve with a large enough effect; inconclusive means small, poorly fitted or top-dose-only effect; inactive means no such curve, though single readings can be large or run the other way; further: the source files actives as falling curves though it sought activators and does not explain the sign; nearly all actives have a fitted effect of over 65% in size
Target sequence (P80244 whole entry, looked up): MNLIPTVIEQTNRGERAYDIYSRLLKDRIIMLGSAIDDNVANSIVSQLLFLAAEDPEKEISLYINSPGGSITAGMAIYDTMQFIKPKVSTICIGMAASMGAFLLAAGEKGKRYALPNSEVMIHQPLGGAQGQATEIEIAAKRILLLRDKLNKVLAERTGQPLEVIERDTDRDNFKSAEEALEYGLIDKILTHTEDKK
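FRET quenching reversal measured ClpP activation: 10 microg/mL B. subtilis ClpP at pH 8 with the FRET-FV decapeptide, read at 430 nm after 320 nm excitation. The 20-min minus 0-min signal was scaled between DMSO/no-enzyme wells and ADEP (5.8 microM final).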
Sfp PPTase inh: inhibitors of Bacillus subtilis Sfp phosphopantetheinyl transferase | Q9F4F7 | Biochemical Sfp PPTase activity, qHTS | Potency, µM, actives largely listed as inhibitors | actives 3.5% (n = 310,000) | AID 1490;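 further: the enzyme is Sfp with the accession as filed and its product quenches rhodamine fluorescence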
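After 15 min at room temperature with compound, 15 nM Sfp received 5 uM rhodamine-CoA plus 12.5 uM BHQ-2-ybbR (50 mM Hepes pH 7.6, 10 mM MgCl2). Rate came from the fluorescence difference over 30 min, ex 525/em 598 nm.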
Of the large screens only hits and unclear results are named; the others gave an inactive call. Most compounds without a hit are left out; they make up all but 4.2% or so of the library. Unless noted, the call rests on the fitted dose curve; in most records, active means well fitted curve in the direction sought with a large enough effect; inconclusive means small, poorly fitted or top-dose-only effect, or another doubt; inactive means no such curve, though single readings can be large; an effect the other way counts as inactive or inconclusive.

Cc1cccc(-n2nc3c(c2NC(=O)CCCl)CSC3)c1	Sfp PPTase inh 44.7µM
CCC(=O)Nc1c2c(nn1-c1ccccc1C)CSC2	Sfp PPTase inh 56.2µM
COc1ccccc1C(CCN(Cc1cccs1)C(C)=O)c1ccco1 (centres undefined)	Sfp PPTase inh 20µM
CCOC(=O)c1ccc(NC(=O)CC2Nc3ccccc3NC2=O)cc1 (centres undefined)	none (no result: TCR act, uPA generation, Sfp PPTase inh)
C[C@H]1O[C@@H](O[C@H]2CC[C@@]3(C)C(CC[C@]4(C)C3C=C[C@]35OC[C@@]6(CCC(C)(C)C[C@H]63)[C@@H](O)C[C@]54C)[C@]2(C)CO)[C@H](O)[C@@H](O[C@@H]2O[C@H](CO)[C@@H](O)[C@H](O)[C@H]2O)[C@H]1O (some centres undefined)	none (no result: Sfp PPTase inh)
CCN=C1S/C(=C/c2ccc(-c3ccc(F)cc3)o2)C(=O)N1CC	Sfp PPTase inh 56.2µM
CC1(C(=O)Nc2ccc3c(c2)OCO3)CCN1C(=O)C1CCCCC1 (centres undefined)	none (no result: TCR act, uPA generation, Sfp PPTase inh)
O=C(NC(=S)Nc1cccc([N+](=O)[O-])c1)c1ccco1	Sfp PPTase inh inconclusive
CCOC(=O)c1cccc(NC(=O)c2cc3ccccc3o2)c1	uPA generation inconclusive (no result: TCR act)
CCCCCCCCCCCCCCCCn1cc[n+](C)c1	uPA generation inconclusive, Sfp PPTase inh 22µM
CCCCOc1ccc(C(=O)NCc2ccccn2)cc1	none
Cc1[nH]nc2c1C1(CCN(Cc3ccccc3)CC1)C(C#N)=C(N)O2	none
CCOc1ccc(-c2nc(CSCC(=O)NCCN3CCOCC3)c(C)o2)cc1	ClpP mod 32µM
COc1ccc(C(=O)O)nc1C	Sfp PPTase inh 44.7µM
COc1ccc(NC(=O)C(C)Sc2cc(-c3ccccc3)nc(C)n2)cc1Cl (centres undefined)	none (no result: TCR act, uPA generation, Sfp PPTase inh)
COc1ccc(NS(=O)(=O)c2cccc(C(=O)NCC(c3ccc(OC)cc3)N3CCCC3)c2)cc1 (centres undefined)	ClpP mod 28µM (no result: TCR act, Sfp PPTase inh)
C[C@@](Cc1ccccc1)(C(=O)O)N1C(=O)c2ccc(C(=O)O)cc2C1=O	none (no result: TCR act, uPA generation, ClpP mod)
COc1ccc(C[C@H]2CN3C(=NC[C@@H]3C(C)C)N2C[C@H](C)NC(=O)c2ccc(C)c(Br)c2)cc1	none
CC1CCCCN1c1cc2c(cc1F)c(=O)c(S(=O)(=O)c1ccccc1)cn2Cc1ccccc1 (centres undefined)	ClpP mod 16µM (no result: TCR act, uPA generation, Sfp PPTase inh)
COC(=O)c1sc(-c2ccccc2)cc1NC(=O)C1CC1	Sfp PPTase inh 45µM (no result: ClpP mod)
O=C1c2cccc([N+](=O)[O-])c2C(=O)N1CCO	none
CCc1n[nH]c(=S)n1/N=C/c1cc(Br)c(O)c(OC)c1	Sfp PPTase inh 79µM
O=C1OC2(CCCCC2)CC2=C1C1O[C@](c3ccsc3)(Cc3c1ccc1ccccc31)O2	none (no result: TCR act, uPA generation, ClpP mod)
Cc1cc2c(nn1)CCC/C2=N\O	ClpP mod 18µM
CC(C)OC(=O)C(C(=O)OC(C)C)=C1SC=CS1	none (no result: TCR act, uPA generation, ClpP mod)
O=C(CCSc1ccccn1)Nc1ccc(Br)cc1	ClpP mod inconclusive
Nc1sc2c(c1C(=O)NCCc1ccccc1)CCCC2	none (no result: TCR act, uPA generation, Sfp PPTase inh)
COc1ccc(C[C@H]2CN3C(=NC[C@H]3Cc3ccccc3)N2CCNC(=O)c2ccc(C)c(Br)c2)cc1	Sfp PPTase inh 50µM
O=c1[nH]c2cc3c(cc2cc1CN(Cc1ccccc1)Cc1nnnn1Cc1ccco1)OCCO3	Sfp PPTase inh 11.2µM
COc1ccccc1C(=O)OCc1cc(=O)n2c(C)csc2n1	none (no result: TCR act, uPA generation, Sfp PPTase inh)
O=C(NC(=S)Nc1cccc([N+](=O)[O-])c1)c1ccccc1	Sfp PPTase inh 44.7µM
CCOC(=O)c1ccc(NC(=O)Cn2ncc(Cl)c(Cl)c2=O)cc1	none (no result: ClpP mod)
Nc1c(C(=O)Nc2ccccc2Br)sc2nc(-c3cccs3)ccc12	ClpP mod 32µM (no result: TCR act, uPA generation, Sfp PPTase inh)
COC(=O)c1ccccc1NC(=O)CSc1nc2ccsc2c(=O)n1CCC(C)C	none (no result: TCR act, uPA generation, Sfp PPTase inh)
CCN1CCc2c(sc(-n3cccc3)c2C(C)NC(=O)Nc2ccccc2C)C1 (centres undefined)	none (no result: TCR act, uPA generation, Sfp PPTase inh)
COC(=O)c1ccc(NC(=O)c2cc3cc4ccc(OC)c(Cl)c4nc3s2)cc1	none (no result: TCR act, uPA generation, Sfp PPTase inh)
CCN(CC)c1ccc(/C=N/Nc2ccc(C)cc2)c(O)c1	Sfp PPTase inh 40µM
Cc1ccc(C)c(S(=O)(=O)N2CCCC2CNC(=O)C(=O)NC2CC2)c1 (centres undefined)	none (no result: Sfp PPTase inh)
CCc1ccc(S(=O)(=O)c2nnn3c2nc(NCCc2ccccc2)c2sccc23)cc1	none (no result: TCR act, uPA generation, Sfp PPTase inh)
CN1CCc2c(sc(N)c2C(N)=O)C1	ClpP mod 20µM, Sfp PPTase inh 56µM (no result: uPA generation)
c1ccc2c(N3CCCCC3)nc(N3CCCC3)nc2c1	ClpP mod inconclusive (no result: TCR act)
CCOC(=O)c1cc2c(=O)n3ccccc3nc2n(CCCOC)c1=NC(=O)C(C)(C)C	ClpP mod 28.2µM
COC(=O)c1ccc(NC(=S)N2CCN(C(=O)c3ccco3)CC2)cc1	Sfp PPTase inh 44.7µM
CCOC(=O)Cn1nnnc1CN(Cc1cccs1)Cc1cc2cc(C)cc(C)c2[nH]c1=O	ClpP mod inconclusive, Sfp PPTase inh 15.8µM (no result: uPA generation)
NS(=O)(=O)c1ccc(NC(=S)NC(=O)/C=C/c2ccco2)cc1	Sfp PPTase inh 20µM
CCOC(=O)Nc1c(C(=O)OC)[nH]c2cc(OC)ccc12	ClpP mod inconclusive
O=C(O)c1ccc(Cl)c(NC(=S)NC(=O)c2ccccc2[N+](=O)[O-])c1	Sfp PPTase inh 50.1µM (no result: ClpP mod)
CCCC(=O)c1c[nH]c(C(=O)NCCCN2CCOCC2)c1	ClpP mod 25µM
COc1ccccc1C(CC(=O)Nc1nccs1)c1ccco1 (centres undefined)	none
Cc1ccc(/C=C/c2onc(C)c2S(=O)(=O)N2CCC(C(=O)Nc3cc(C)ccc3C)CC2)cc1	none (no result: TCR act, uPA generation, Sfp PPTase inh)
Cc1ccc2sc(C)[n+](CCO)c2c1	Sfp PPTase inh 44.7µM (no result: ClpP mod)
COc1ccc2[nH]c(C(O)C(O)c3nc4c(OC)c(OC)ccc4[nH]3)nc2c1OC (centres undefined)	none (no result: TCR act, uPA generation, Sfp PPTase inh)
CCN1CCN(c2ccc(S(=O)(=O)N3CCCCC3)cc2NC(=O)c2cc3ccccc3o2)CC1	ClpP mod 16µM (no result: Sfp PPTase inh)
c1ccc(Cc2nn3c(C4COc5ccccc5O4)nnc3s2)cc1 (centres undefined)	Sfp PPTase inh 14µM
COc1ccc(C2CCc3cc4c(cc3C2=NOC(C)=O)OCO4)cc1OC (centres undefined)	none (no result: TCR act, uPA generation, Sfp PPTase inh)
COc1cccc(N2CCN(S(=O)(=O)c3cc4c(cc3C)N(C)CCO4)CC2)c1	ClpP mod inconclusive
O=C1c2cccc3cccc(c23)C(=O)N1c1ccccn1	none
Cc1c(NC(=S)N/N=C/c2ccc(N(C)C)cc2)c(=O)n(-c2ccccc2)n1C	ClpP mod 32µM
Cc1cccc(CNC(=O)c2ccc(N3Cc4ccccc4Oc4ncccc43)s2)c1	ClpP mod 28µM (no result: TCR act, uPA generation, Sfp PPTase inh)
S=C1NCc2cncnc2N1	none (no result: TCR act, uPA generation, Sfp PPTase inh)
O=[N+]([O-])c1ccc(-c2c[nH]c(=S)[nH]2)cc1	Sfp PPTase inh 3.5µM
O=C1c2oc3ccc(Cl)cc3c(=O)c2C(c2ccccn2)N1CCCN1CCOCC1 (centres undefined)	uPA generation inconclusive, Sfp PPTase inh 25.1µM
Cc1ccc(NC(=O)c2ccco2)c(OCc2cc(=O)n3cc(C)sc3n2)c1	none (no result: TCR act, uPA generation, Sfp PPTase inh)
